Measurements published in PubChem BioAssay.
The source made the active and inactive calls.

Tests used:
[1] = binders of probe aFSTL3 on microarray, primary screen, stem cell growth factor project, biochemical, small-molecule microarray, fluorescence 635/667 (AID 1064); conditions: higher = more signal;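 note: measures binding of the biotinylated anti-FSTL3 antibody to printed compounds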
[2] = binders from COS7 lysate, DM2A8 probe, primary screen, torsin A project, cell lysate, small-molecule microarray, fluorescence 635/667 (AID 1065); conditions: higher = more signal, COS7 lysate expressing mutant human TOR1A
[3] = binders of probe aFGF2 on microarray, primary screen, stem cell growth factor project, biochemical, small-molecule microarray, fluorescence 635/667 (AID 1067); conditions: higher = more signal;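 note: measures binding of biotinylated aFGF2 protein to printed compounds on slides; z-score merges feature fluorescence and signal-to-noise across triplicate slides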
[4] = binders of probe aFGF10 on microarray, primary screen, stem cell growth factor project, biochemical, small-molecule microarray, fluorescence 635/667 (AID 1071); conditions: higher = more signal;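 note: score merges 667 nm spot intensity and signal to noise from triplicate slides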
[5] = biological target: Neurogenic locus notch homolog protein 2 (Homo sapiens) (UniProt Q04721); assay: Notch2 binders on small-molecule microarrays, primary screen, biochemical, small-molecule microarray, 635 nm fluorescence, stem cell growth factors (AID 1073); conditions: Notch2 binding, higher = more signal
[6] = biological target: Pro-neuregulin-1, membrane-bound isoform (Homo sapiens) (UniProt Q02297); assay: NRG1 binders on small-molecule microarrays, primary screen, psychiatric disease protein project, biochemical, small-molecule microarray, fluorescence 635/667 (AID 1075); conditions: NRG1 binding, 635 nm fluorescence, higher = more signal;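 note: score combines 667 nm spot fluorescence with signal to noise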
[7] = system: Neuregulin-1 EGF-like domain; assay: binders of neuregulin-1 EGF-like domain, primary screen, biochemical, small-molecule microarray, 635 nm fluorescence (AID 1081); conditions: small-molecule microarray binding, higher = more signal;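 note: binding of the protein to compounds printed on small-molecule microarray slides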
[8] = FRG1 promoter luciferase signal modulators, primary screen, FRG1 inhibition for FSHD, cell-based, C2C12 myotubes, firefly/Renilla luciferase, luminescence (AID 1084); conditions: higher = more signal, called active from +8 up or from −8 down
[9] = binders of probe aFST on microarray, primary screen, stem cell growth factor project, biochemical, small-molecule microarray, fluorescence 635/667 (AID 1086); conditions: higher = more signal;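 note: score merges 667 nm fluorescence with signal-to-noise of each printed compound spot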
[10] = binders of probe aHhip on microarray, primary screen, stem cell growth factor project, biochemical, small-molecule microarray, fluorescence 635/667 (AID 1087); conditions: higher = more signal;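 note: score merges spot fluorescence at 667nm with spot signal to noise ratio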
[11] = system: PRMT1 (protein arginine N-methyltransferase 1); assay: PRMT1 binders on small-molecule microarrays, primary screen, biochemical, small-molecule microarray, 635 nm fluorescence (AID 1088); conditions: small-molecule microarray binding, higher = more signal;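 note: binding of Prmt1 protein to compounds spotted on small-molecule microarray slides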
[12] = yeast growth modulation, basal conditions, primary screen, YJM789 clinical isolate, OD600, 24 h (AID 1089);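 note: growth of clinical yeast isolate S. cerevisiae YJM 789 seeded 1000 cells per well; test concentration not given here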; conditions: S. cerevisiae YJM789 growth, higher = more signal, called active from +8 up or from −8 down
[13] = fission yeast growth modulation, primary screen, strain 972, OD600, 24 h, no modulator (AID 1090);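 note: basal condition with compound alone and no growth modifier present; test concentration not given here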; conditions: S. pombe 972 growth, higher = more signal, called active from +8 up or from −8 down
[14] = S. cerevisiae growth modulation with rapamycin, primary screen, strain BY4716, OD600, 96 h (AID 1091); conditions: higher = more signal, called active from +8 up or from −8 down; note: test concentration not given here
[15] = biological target: Torsin-1A-interacting protein 2 (Homo sapiens) (UniProt Q8NFQ8); assay: LULL1 binders on small-molecule microarray, primary screen, cell lysate, human LULL1 lysate, 635/667 nm fluorescence (AID 1092); conditions: hLULL1 lysate binding, 635 nm fluorescence, higher = more signal;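 note: probe is lysate of COS7 cells overexpressing human LULL1; score merges per-feature 667 nm fluorescence with signal-to-noise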
[16] = E. coli growth modulation, two-sided OD650, primary screen, E. coli filamentation project, strain DRC41, 24 h (AID 1093); conditions: OD650, 24 h, higher = more signal, called active from +8 up or from −8 down;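 note: MC1000 strain lacking acrAB efflux and sulA so SOS filamentation is blocked; test concentration not given here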
[17] = small-molecule microarray binders of probe aLefty2, primary screen, biochemical, biotinylated probe, 635/667 nm fluorescence (AID 1094); conditions: higher = more signal;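 note: score merges spot fluorescence near 667 nm with spot signal-to-noise ratio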
[18] = system: Noggin (protein binding on small-molecule microarray); assay: Noggin binders on small-molecule microarray, primary screen, biochemical, 635/667 nm fluorescence (AID 1095); conditions: 635 nm fluorescence, higher = more signal;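 note: score merges 667 nm feature fluorescence with signal to noise over triplicate slides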
[19] = biological target: Neurogenic locus notch homolog protein 3 (Homo sapiens) (UniProt Q9UM47); assay: NOTCH3 binders on small-molecule microarray, primary screen, biochemical, 635/667 nm fluorescence (AID 1096); conditions: NOTCH3 binding, 635 nm fluorescence, higher = more signal
[20] = small-molecule microarray binders of probe aEGFR, primary screen, biochemical, biotinylated probe, 635/667 nm fluorescence (AID 1097); conditions: higher = more signal;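 note: probe is a biotinylated anti-EGFR antibody binding compounds printed on slides; score combines fluorescence near 667 nm and signal to noise of each spot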

Sequence of Neurogenic locus notch homolog protein 3 (Homo sapiens) (Q9UM47 whole entry, looked up): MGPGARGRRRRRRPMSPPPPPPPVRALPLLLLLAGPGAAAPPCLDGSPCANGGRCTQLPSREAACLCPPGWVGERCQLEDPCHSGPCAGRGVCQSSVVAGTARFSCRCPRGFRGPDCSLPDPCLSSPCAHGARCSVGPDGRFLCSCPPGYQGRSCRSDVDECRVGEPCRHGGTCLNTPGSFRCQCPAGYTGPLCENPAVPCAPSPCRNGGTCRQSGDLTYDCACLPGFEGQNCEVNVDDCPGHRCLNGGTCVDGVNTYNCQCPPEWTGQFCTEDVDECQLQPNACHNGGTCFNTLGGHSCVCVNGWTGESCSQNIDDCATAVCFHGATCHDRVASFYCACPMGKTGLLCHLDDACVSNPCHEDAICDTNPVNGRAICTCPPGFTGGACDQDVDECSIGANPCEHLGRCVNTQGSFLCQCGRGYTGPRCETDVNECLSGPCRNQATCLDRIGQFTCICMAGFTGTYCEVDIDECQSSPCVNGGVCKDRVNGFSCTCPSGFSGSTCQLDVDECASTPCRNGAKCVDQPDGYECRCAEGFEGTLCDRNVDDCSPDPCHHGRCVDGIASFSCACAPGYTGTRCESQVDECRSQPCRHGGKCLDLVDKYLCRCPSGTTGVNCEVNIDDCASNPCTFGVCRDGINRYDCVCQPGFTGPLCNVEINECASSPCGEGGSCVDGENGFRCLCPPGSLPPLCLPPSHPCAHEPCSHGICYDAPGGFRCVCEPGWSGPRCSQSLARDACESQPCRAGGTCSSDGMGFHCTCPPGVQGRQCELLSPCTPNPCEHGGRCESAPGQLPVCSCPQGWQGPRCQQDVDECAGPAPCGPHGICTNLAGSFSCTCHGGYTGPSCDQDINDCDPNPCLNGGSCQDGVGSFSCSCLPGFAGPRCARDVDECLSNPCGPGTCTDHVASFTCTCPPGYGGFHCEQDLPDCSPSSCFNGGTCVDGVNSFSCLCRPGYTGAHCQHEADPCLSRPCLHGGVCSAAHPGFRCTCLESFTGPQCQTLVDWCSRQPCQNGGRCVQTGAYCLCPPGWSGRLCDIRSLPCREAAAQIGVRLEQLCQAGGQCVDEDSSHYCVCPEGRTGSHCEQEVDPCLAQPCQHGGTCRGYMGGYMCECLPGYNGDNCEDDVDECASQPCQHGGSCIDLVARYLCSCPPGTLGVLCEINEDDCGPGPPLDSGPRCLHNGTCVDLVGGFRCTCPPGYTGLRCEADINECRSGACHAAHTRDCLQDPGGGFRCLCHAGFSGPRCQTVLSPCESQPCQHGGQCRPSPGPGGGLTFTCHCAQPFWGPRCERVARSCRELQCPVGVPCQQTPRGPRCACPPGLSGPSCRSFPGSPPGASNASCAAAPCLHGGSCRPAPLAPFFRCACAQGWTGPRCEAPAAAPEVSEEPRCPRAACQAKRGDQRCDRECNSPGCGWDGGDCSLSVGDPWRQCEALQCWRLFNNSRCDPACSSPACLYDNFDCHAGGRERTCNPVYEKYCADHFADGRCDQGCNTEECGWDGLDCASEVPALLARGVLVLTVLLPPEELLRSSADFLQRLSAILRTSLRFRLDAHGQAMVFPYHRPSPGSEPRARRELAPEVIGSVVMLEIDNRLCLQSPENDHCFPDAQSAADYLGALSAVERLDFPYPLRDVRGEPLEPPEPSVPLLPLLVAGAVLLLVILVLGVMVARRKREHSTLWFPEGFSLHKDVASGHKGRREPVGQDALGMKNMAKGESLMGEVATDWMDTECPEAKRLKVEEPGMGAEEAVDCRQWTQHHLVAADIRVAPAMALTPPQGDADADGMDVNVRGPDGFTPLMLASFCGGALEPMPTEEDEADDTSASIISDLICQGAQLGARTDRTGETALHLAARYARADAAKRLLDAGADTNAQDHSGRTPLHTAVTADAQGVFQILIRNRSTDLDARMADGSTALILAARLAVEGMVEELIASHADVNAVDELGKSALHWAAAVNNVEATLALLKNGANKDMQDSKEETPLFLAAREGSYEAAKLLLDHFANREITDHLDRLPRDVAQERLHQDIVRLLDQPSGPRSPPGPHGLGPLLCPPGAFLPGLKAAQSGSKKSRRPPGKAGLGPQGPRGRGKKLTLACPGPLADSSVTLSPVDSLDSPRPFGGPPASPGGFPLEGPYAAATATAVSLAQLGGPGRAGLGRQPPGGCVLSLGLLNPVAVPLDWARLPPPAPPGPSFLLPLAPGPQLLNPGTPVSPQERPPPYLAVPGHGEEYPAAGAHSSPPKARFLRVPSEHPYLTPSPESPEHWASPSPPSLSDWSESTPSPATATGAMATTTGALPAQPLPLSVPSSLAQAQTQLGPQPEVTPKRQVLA
Sequence of Torsin-1A-interacting protein 2 (Homo sapiens) (Q8NFQ8 whole entry, looked up): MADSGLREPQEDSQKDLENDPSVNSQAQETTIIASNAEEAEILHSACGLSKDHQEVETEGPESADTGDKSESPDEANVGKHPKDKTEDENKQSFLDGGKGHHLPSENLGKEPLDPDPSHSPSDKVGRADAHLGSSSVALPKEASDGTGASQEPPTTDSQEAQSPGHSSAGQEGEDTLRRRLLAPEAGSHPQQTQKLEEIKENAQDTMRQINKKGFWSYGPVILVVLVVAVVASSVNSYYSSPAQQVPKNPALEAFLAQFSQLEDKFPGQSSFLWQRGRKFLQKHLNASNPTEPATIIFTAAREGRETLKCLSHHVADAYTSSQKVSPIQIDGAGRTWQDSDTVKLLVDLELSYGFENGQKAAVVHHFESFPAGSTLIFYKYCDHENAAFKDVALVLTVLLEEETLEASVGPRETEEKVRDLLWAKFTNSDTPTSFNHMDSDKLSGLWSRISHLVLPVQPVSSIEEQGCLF
Sequence of Pro-neuregulin-1, membrane-bound isoform (Homo sapiens) (Q02297 whole entry, looked up, the tested form may be a part, canonical isoform): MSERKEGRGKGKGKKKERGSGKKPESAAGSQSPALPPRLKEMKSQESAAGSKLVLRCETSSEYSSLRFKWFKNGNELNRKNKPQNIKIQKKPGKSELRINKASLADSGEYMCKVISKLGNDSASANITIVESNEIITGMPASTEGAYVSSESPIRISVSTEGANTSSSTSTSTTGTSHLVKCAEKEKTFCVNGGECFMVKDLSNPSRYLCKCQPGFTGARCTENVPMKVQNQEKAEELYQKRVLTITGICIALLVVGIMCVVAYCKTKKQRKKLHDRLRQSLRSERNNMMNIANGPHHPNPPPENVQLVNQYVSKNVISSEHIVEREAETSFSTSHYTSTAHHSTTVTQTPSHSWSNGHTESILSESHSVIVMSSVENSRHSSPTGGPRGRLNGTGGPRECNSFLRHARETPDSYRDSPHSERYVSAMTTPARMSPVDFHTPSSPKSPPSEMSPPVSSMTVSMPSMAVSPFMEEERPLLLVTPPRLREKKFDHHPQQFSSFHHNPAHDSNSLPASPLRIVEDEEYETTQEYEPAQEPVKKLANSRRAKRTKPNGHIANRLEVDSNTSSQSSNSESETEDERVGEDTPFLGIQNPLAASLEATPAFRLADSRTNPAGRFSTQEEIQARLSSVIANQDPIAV

| SMILES | composite z-score [1] | composite z-score [2] | composite z-score [3] | composite z-score [4] | composite z-score [5] | composite z-score [6] | composite z-score [7] | z-score [8] | composite z-score [9] | composite z-score [10] | composite z-score [11] | z-score [12] | z-score [13] | z-score [14] | composite z-score [15] | z-score [16] | composite z-score [17] | composite z-score [18] | composite z-score [19] | composite z-score [20] |
| --- | --- | --- | --- | --- | --- | --- | --- | --- | --- | --- | --- | --- | --- | --- | --- | --- | --- | --- | --- | --- |
| Cc1ccccc1C(O)C1C=CC2C(=O)N(c3ccccc3)C(=O)C2N1Nc1ccccc1F (stereo not given) | 0.397 | 0.0771 | 0.213 | 0.737 | 1.16 | 2.15 | 0.93 | -1.35 (inactive) | 1.19 | -0.0994 | 1.16 | 0.0769 (inactive) | 0.592 (inactive) | 0.764 (inactive) | 3.41 | -0.927 (inactive) | 0.496 | -0.471 | 1.12 | 0.0122 |
| CCCCC(O)C1C=CC2C(=O)N(C)C(=O)C2N1Nc1ccccc1 (stereo not given) | 0.645 | 0.0873 | -0.0778 | 0.435 | 0.762 | 1.76 | 1.25 | 1.63 (inactive) | 0.632 | 0.128 | 0.24 | 0.763 (inactive) | 0.555 (inactive) | 1.99 (inactive) | 3.13 | -1.26 (inactive) | -0.013 | -0.649 | 0.51 | -0.143 |
| C=CCC(OC(C)=O)[C@@H]1[C@@H](N(Cc2cccc3ccccc23)C(=O)c2ccc(C)cc2)c2cc(OCCCO)ccc2N1C(=O)c1ccc2ccccc2n1 (stereo not given in full) | -0.0635 | 0.552 | 0.01 | 0.238 | -0.327 | -0.157 | 0.0751 | -1.44 (inactive) | 0.223 | 0.386 | 0.56 | -2.04 (inactive) | 0.378 (inactive) | -0.6 (inactive) | 0.563 | 1.21 (inactive) | 0.0748 | 0.708 | 0.209 | -0.0437 |
| COCCOC(=O)N1C(=O)[C@@]2(c3ccccc31)[C@H](C(=O)N1CCCCCCC1)[C@H]1C(=O)O[C@H](c3ccccc3)[C@H](c3ccccc3)N1[C@@H]2c1ccc(O)cc1 | 3.89 | 1.42 | 0.904 | 0.559 | 1.08 | 1.59 | 1.15 | -1.43 (inactive) | 3.43 | 3.37 | 1.53 | -1.37 (inactive) | -0.268 (inactive) | 1.63 (inactive) | 4.37 | 1.39 (inactive) | 1.75 | 1.11 | 1.09 | 1.15 |
| COC(=O)[C@@]1(Cc2ccc(OC)cc2)[C@@H]2[C@@H](CC(=O)[C@H]2CC(=O)C(=O)N2CCCC2)CN1C(=O)c1ccccc1 | 2.42 | 0.296 | 0.926 | 0.884 | 1.69 | 1.94 | 1.24 | 1.31 (inactive) | 2.67 | 2.65 | 0.281 | -0.347 (inactive) | 0.304 (inactive) | -0.0364 (inactive) | 2.6 | -0.455 (inactive) | 1.76 | 0.156 | 1.09 | 1.26 |
| O=C1NC(=O)C2C1C=CC(C(O)c1ccc(F)cc1)N2Nc1ccccn1 (stereo not given) | 0.22 | 0.472 | -0.0634 | 0.354 | 0.999 | 0.906 | 0.957 | 0.632 (inactive) | 0.0731 | -0.284 | 0.477 | 0.128 (inactive) | 0.42 (inactive) | 0.333 (inactive) | 2.64 | -1.83 (inactive) | -0.103 | -0.0682 | -0.0883 | -0.0271 |
| CCC[C@@H]1[C@@H](Sc2ccccc2)[C@@H](C(=O)O)[C@H](c2ccc(C)cc2)N1S(=O)(=O)c1ccc(C)cc1 | -0.259 | 0.175 | 0.0213 | 0.894 | 1.67 | 1.15 | 1.34 | -4.1 (inactive) | 1.11 | -0.0618 | 1.56 | -0.994 (inactive) | 0.674 (inactive) | -0.698 (inactive) | 3.45 | -0.131 (inactive) | 0.114 | 1.05 | 1.04 | 0.129 |
| CC(C)N1CC=CC23O[C@@H]4C=CCCOC(=O)C4[C@H]2C(=O)N(CCCCCO)[C@@H]3C1=O (stereo not given in full) | -0.0451 | -1.06 | -0.103 | 0.279 | -0.905 | 1.93 | 1.21 | -0.928 (inactive) | -0.352 | -0.353 | 0.08 | -0.0489 (inactive) | -0.0017 (inactive) | -0.569 (inactive) | 0.988 | 0.447 (inactive) | -0.242 | 0.154 | -0.23 | -0.236 |
| COCCOC(=O)N1C(=O)[C@@]2(c3cc(C#CC4(O)CCCCCC4)ccc31)[C@H](c1ccccc1OCCO)N1[C@H](c3ccccc3)[C@H](c3ccccc3)OC(=O)[C@H]1[C@@H]2C(=O)N1CCCCCCC1 | 2.94 | 1.24 | 0.324 | 0.256 | 0.869 | 1.45 | 1.29 | -0.926 (inactive) | 2.73 | 1.83 | 1.54 | 1.94 (inactive) | 1.26 (inactive) | 3.54 (inactive) | 3.47 | 0.0805 (inactive) | 1.31 | 1.75 | 1.1 | -0.0351 |
| C=C(CCCC)C(=O)CC[C@H](OC(C)=O)c1ccccc1OCCO | -0.327 | -0.0867 | -0.0471 | 0.776 | 0.435 | 0.898 | -0.0255 | -0.881 (inactive) | 0.167 | -0.358 | 1.19 | 0.489 (inactive) | -2.03 (inactive) | -0.438 (inactive) | 0.383 | 0.733 (inactive) | -0.12 | 0.0384 | 0.67 | -0.177 |
